These results are taken from PubChem BioAssay (NCI).

Molecules are shown by their SMILES. The panel holds about 83,000 compounds, 20% with a hit somewhere; the sample as a whole holds those more often.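 Cell lines were cultured in 96-well plates, exposed to a single compound concentration, and assessed for percent growth 48 hours later.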 A number with no mark means an inactive call. Active and inactive are the calls of the source. The calls were made as follows: active = growth percent below 10; inactive = the rest.

For one assay, the system named is SR leukemia. The experiment in a line: NCI-60 one-dose screen, 48 h (100 = growth as untreated, 0 = no growth, -100 = all killed). The settings on record: 10 µM unless noted.
Regarding `C/C(Cc1ccc(Cl)cc1)=C(\c1ccc(O)cc1)c1ccc(Cl)cc1`, the growth is 80.5%. On the same count and under the same terms, the same measure for `COC12C=C/C(=C(/C(=O)OCc3ccncn3)C(=O)CCCCCCCCC3(OC)C=C/C(=C(/C(=O)OCc4ccncn4)C(=O)CCCCCCCC1)O3)O2`: -15.6% (active).

With `CCc1ccccc1-n1c(-c2ccc(OC)cc2)cc(-c2ccc(OC)cc2)c(C#N)c1=O`, the growth was 98.4%. For the molecule `COCCn1cc(-c2csc(-c3cn(C)c4ccc(Br)cc34)n2)c2cccnc21`, the growth was 31.3%. The same measure, in the same setting: next, `C=CCc1c(O)c(C(=O)/C=C/c2ccccc2)c(OC)c2ccoc12`: 20.6%; `COc1cc(-c2nc3sccn3c2-c2ccnc(NCCNS(=O)(=O)c3ccccc3)n2)ccc1F`: 45.3%; `O=c1c2cnn(-c3ccccc3)c2n2c(CN3CCOCC3)nnc2n1-c1ccccc1`: 104%. Take `O=C1C(Cl)=C(Nc2ccc(S(=O)(=O)N3CCOCC3)cc2)C(=O)c2ccccc21`: the growth is -3.16% (active). The same measure, in the same setting: next, `O=C(COc1ccc(-c2nc3cc(Cl)c(Cl)cc3[nH]2)cc1)N=Nc1c(O)[nH]c2ccc(Cl)cc12`: 31.1%; `CC1CCc2c(C(=O)Nc3ncc(Cc4cccc([N+](=O)[O-])c4)s3)csc2C1` (configuration not stated): 26.7%. On the same count and under the same terms, the same measure for `CC(C)(Sc1cc(C(C)(C)C)c(O)c(C(C)(C)C)c1)Sc1cc(C(C)(C)C)c(OC(=O)CCCC(=O)O)c(C(C)(C)C)c1`: 28.1%; for `CCSc1oc(-c2ccccc2)nc1[P+](c1ccccc1)(c1ccccc1)c1ccccc1`: 1.17% (active). On the same count and under the same terms, the same measure for `C#CCOC(=O)/C=C/c1cn(-c2ccccc2)nc1-c1ccc(OC)cc1`: 83.2%; for `Cc1ccc(CNc2ccc3nc(CCC4CCCCC4)[nH]c3c2)cc1`: 12.8%. Take `CCn1c(SCC(=O)N/N=C(\C)c2ccc(Cl)cc2)nc2c1c(=O)n(C)c(=O)n2C`: the growth is 93.4%.

Take `COc1ccc(\C=N/N=C(N)/C(N)=N\N=C/c2ccc(OC)cc2)cc1`: the growth was 46.9%. For `c1cc2c(ccc3[nH]c(-c4ccc5[nH]ncc5c4)c4c(c32)CCCC4)n1`, the growth is -7.05% (active). Same read-out and setting: next, `Cc1ccc2c(Cn3cc(CSc4nc5ccccc5o4)nn3)cc(=O)oc2c1`: 99.6%. As for `C=C(C)[C@@H]1CCC[C@]2(COS(=O)(=O)c3ccc(C)cc3)CC[C@]3(C)[C@@H](CC[C@@H]4[C@@]5(C)CCCNC(C)(C)[C@@H]5CC[C@]43C)[C@@H]12`, the growth is -46.1% (active).

Consider `COC(=O)c1c(C)c2n(c1C)C(=O)C(c1ccccc1)=C2`, for which the growth is 102%. Consider `COc1cc2cc(NCc3cccc(Cl)c3)nc(C)c2cc1OC`, for which the growth was 29.6%. On the same count and under the same terms, next, `CCN(CC)Cc1cc(C=C2C(=O)NC(=S)NC2=O)cc(OC)c1O`: 109%. Still for that read-out and setting: next, `Cc1cc(=O)oc2cc(OCc3nn4c(Nc5nc6ccccc6s5)c(-c5ccccc5)nc4s3)ccc12`: 94.7%; `COc1ccc(C(=O)N2c3ccccc3Sc3ccccc32)c(OC)c1`: 22.4%; `Cc1c(-c2ccc(O)cc2)n(Cc2ccc(OCCN3CCCCCC3)cc2)c2ccc(O)cc12`: 1.53% (active).

As for `Cc1ccc(Nn2c(SCC(=O)Nc3nc(-c4ccccc4)cs3)nc(C)c2C)cc1`, the growth was 72.6%. On the same count and under the same terms, the same measure for `CC(C)c1ccc(C(=O)Nc2nc3ccc(O)c(CN(C)C)c3s2)cc1`: 32.9%.

A further assay has as its system RPMI-8226 leukemia. Described as above. As to conditions: 10 µM unless noted.
Turning to `O=C(Nc1nc2ccc(C(=O)N3CCN(/C=C/c4ccccc4)CC3)cc2s1)c1ccc(NCCc2ccccc2)c([N+](=O)[O-])c1`, the growth is 18.5%.

For `COC12C=C/C(=C(/C(=O)OCc3ccncc3)C(=O)CCCCCCCCC3(OC)C=C/C(=C(/C(=O)OCc4ccncc4)C(=O)CCCCCCCC1)O3)O2`, the growth is -24.7% (active). The same measure, in the same setting: the same measure for `Cc1ccc2c(n1)C(=O)C(Br)=C(C1CCCC1)C2=O`: 55.9%; for `C#COc1cccc(Nc2c(C#N)cnc3ncc(NC(=O)CCl)cc23)c1`: -18.2% [6.25 µM] (active); for `COc1cc(-c2csc(NC(=O)c3ccc(N4CCOCC4)c(C(F)(F)F)c3)n2)cc(OC)c1OC`: 6.74% (active). Still for that read-out and setting: the same measure for `CC/C=C\C[C@H](O)C/C=C1/C(=O)C=C[C@@H]1C/C=C\CCCC(=O)N(C)C`: 4.43% (active). On the same count and under the same terms, next, `Oc1c(I)cc(I)cc1CNCCN(Cc1ccccn1)Cc1ccccn1`: -12.3% (active); `CC1=C([Se]CC(OC(=O)CC[Se]c2ccccc2)C(=O)NC(C)(C)C)C(=O)c2ccccc2C1=O` (configuration not stated): 14.8%; `Cc1cn(-c2cc(NC(=O)c3cncc(C#Cc4cnc(N)c5ncccc45)c3)cc(C(F)(F)F)c2)cn1`: 50.9%.

Take `CC(C)c1ccc(-n2c(=S)[nH]c3sc4cc(O)ccc4c3c2=O)cc1`: the growth is 100%. Regarding `COc1ccccc1CNc1c2ccccc2nc2ccccc12`, the growth is 8.12% (active). Same read-out and setting: the same measure for `COC(=O)c1nc(-c2ccccc2)oc1S(=O)(=O)Cc1ccccc1`: 84.5%.

`O=C1/C(=C/c2ccccc2Br)COc2ccc(O)cc21`: the growth was 1.71% (active). The same measure, in the same setting: the same measure for `C/C(Cc1ccc(Cl)cc1)=C(\c1ccc(O)cc1)c1ccc(Cl)cc1`: 72.5%. Still for that read-out and setting: the same measure for `COC12C=C/C(=C(/C(=O)OCc3ccncn3)C(=O)CCCCCCCCC3(OC)C=C/C(=C(/C(=O)OCc4ccncn4)C(=O)CCCCCCCC1)O3)O2`: -22.3% (active); for `CCc1ccccc1-n1c(-c2ccc(OC)cc2)cc(-c2ccc(OC)cc2)c(C#N)c1=O`: 105%. Still for that read-out and setting: next, `COCCn1cc(-c2csc(-c3cn(C)c4ccc(Br)cc34)n2)c2cccnc21`: 60.7%; `C=CCc1c(O)c(C(=O)/C=C/c2ccccc2)c(OC)c2ccoc12`: 6.17% (active).

Turning to `COc1cc(-c2nc3sccn3c2-c2ccnc(NCCNS(=O)(=O)c3ccccc3)n2)ccc1F`, the growth was 31%. Take `O=c1c2cnn(-c3ccccc3)c2n2c(CN3CCOCC3)nnc2n1-c1ccccc1`: the growth is 102%.

On to `O=C1C(Cl)=C(Nc2ccc(S(=O)(=O)N3CCOCC3)cc2)C(=O)c2ccccc21`, for which the growth was 21.2%. Still for that read-out and setting: the same measure for `O=C(COc1ccc(-c2nc3cc(Cl)c(Cl)cc3[nH]2)cc1)N=Nc1c(O)[nH]c2ccc(Cl)cc12`: 56%; for `CC1CCc2c(C(=O)Nc3ncc(Cc4cccc([N+](=O)[O-])c4)s3)csc2C1` (configuration not stated): 33%; for `CC(C)(Sc1cc(C(C)(C)C)c(O)c(C(C)(C)C)c1)Sc1cc(C(C)(C)C)c(OC(=O)CCCC(=O)O)c(C(C)(C)C)c1`: 37.2%. With `CCSc1oc(-c2ccccc2)nc1[P+](c1ccccc1)(c1ccccc1)c1ccccc1`, the growth was -18.9% (active). On the same count and under the same terms, next, `C#CCOC(=O)/C=C/c1cn(-c2ccccc2)nc1-c1ccc(OC)cc1`: 105%. The same measure, in the same setting: the same measure for `Cc1ccc(CNc2ccc3nc(CCC4CCCCC4)[nH]c3c2)cc1`: -24.6% (active); for `CCn1c(SCC(=O)N/N=C(\C)c2ccc(Cl)cc2)nc2c1c(=O)n(C)c(=O)n2C`: 103%.

For the molecule `COc1ccc(\C=N/N=C(N)/C(N)=N\N=C/c2ccc(OC)cc2)cc1`, the growth was 79.2%. Consider `c1cc2c(ccc3[nH]c(-c4ccc5[nH]ncc5c4)c4c(c32)CCCC4)n1`, for which the growth was 45.8%. Still for that read-out and setting: the same measure for `Cc1ccc2c(Cn3cc(CSc4nc5ccccc5o4)nn3)cc(=O)oc2c1`: 100%; for `C=C(C)[C@@H]1CCC[C@]2(COS(=O)(=O)c3ccc(C)cc3)CC[C@]3(C)[C@@H](CC[C@@H]4[C@@]5(C)CCCNC(C)(C)[C@@H]5CC[C@]43C)[C@@H]12`: -14.8% (active). Same read-out and setting: next, `COC(=O)c1c(C)c2n(c1C)C(=O)C(c1ccccc1)=C2`: 88.5%.

Take `COc1cc2cc(NCc3cccc(Cl)c3)nc(C)c2cc1OC`: the growth is 8.04% (active). On the same count and under the same terms, next, `CCN(CC)Cc1cc(C=C2C(=O)NC(=S)NC2=O)cc(OC)c1O`: 110%; `Cc1cc(=O)oc2cc(OCc3nn4c(Nc5nc6ccccc6s5)c(-c5ccccc5)nc4s3)ccc12`: 82.6%. Same read-out and setting: the same measure for `COc1ccc(C(=O)N2c3ccccc3Sc3ccccc32)c(OC)c1`: 16.2%. Turning to `Cc1c(-c2ccc(O)cc2)n(Cc2ccc(OCCN3CCCCCC3)cc2)c2ccc(O)cc12`, the growth is 57.5%. Same read-out and setting: the same measure for `Cc1ccc(Nn2c(SCC(=O)Nc3nc(-c4ccccc4)cs3)nc(C)c2C)cc1`: 55.8%; for `CC(C)c1ccc(C(=O)Nc2nc3ccc(O)c(CN(C)C)c3s2)cc1`: 70.1%.
